697 NFkB inh: inhibitors of the PMA/ionomycin-induced NF-kB reporter in 697 B cells; hit rate 0.33% among 330,000; 697 B-cell NF-kB luciferase reporter, 16 h; inhibition, % at 4 µM; in the data active means inhibition above about 35%
Jurkat NFkB inh: lowers PMA/ionomycin-induced NF-kB signal in Jurkat cells. PMA/ionomycin-induced NF-kB luciferase reporter, luminescence. hit rate 0.53% among 330,000. inhibition, % at 4 µM. AID 435003; in the data active means inhibition above about 50%
aSyn 5UTR inh: 5' untranslated region of α-synuclein, MLPCN primary screen; alpha-synuclein 5'UTR reporter, inhibitor activity; inhibition, % (tested at 7.5 µM); hit rate 0.82% among 300,000; AID 1813; in the data active means inhibition above about 60%;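 further: H4 neuroglioblastoma cells stably carrying SNCA 5'UTR luciferase fusion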
Gli-Sufu antag: antagonists of Gli-Sufu signaling; Sufu-KO-LIGHT fibroblasts, Gli luciferase reporter luminescence; inhibition, % at 5 µM; hit rate 0.74% among 340,000;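 active means inhibition above about 55%, limit read from the data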
CSC inhib: cancer stem cell inhibition; cancer stem cell-like cells viability, luminescence; inhibition, % at 7.5 µM; hit rate 1.1% among 300,000; in the data active means inhibition above about 75%; tested in HMLE shEcad cells
Mdm2-MdmX inh: human Mdm2/MdmX binding inhibition; SaOS-2 split-luciferase Mdm2/MdmX complementation, luminescence; inhibition, % at 8 µM; O15151+Q00987; hit rate 3% among 330,000;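 active means inhibition of at least 50% at 8 µM in the primary screen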
Hits are given with their value; i = inactive; ? = inconclusive; nt = no result given. A selection: hits, their analogues and other compounds. The true share with any hit is near 4.5%.

SMILES	697 NFkB inh	Jurkat NFkB inh	aSyn 5UTR inh	Gli-Sufu antag	CSC inhib	Mdm2-MdmX inh
Cn1c(N)c(C(=O)COC(=O)Cc2ccc(Cl)cc2)c(=O)n(C)c1=O	i	i	nt	i	nt	i
CCN1/C(=C\c2ccc3cc(C)ccc3[n+]2CC)Sc2cc(C)c(C)cc21	nt	nt	i	87.9	nt	nt
CC(C)N1CCN(Cc2ccc(OCc3ccccc3)cc2)CC1CCO (stereo not drawn)	i	i	i	i	77.0	i
O=C(Cn1c(COc2ccccc2)nc2ccccc21)Nc1cc(Cl)cc(Cl)c1	i	i	i	i	i	i
COc1ccc(-c2ccc(C)cc2)cc1[C@H]1[C@@H]2C=CCC[C@@]2(C)C(=O)N1Cc1ccccc1	i	i	i	i	115.3	i
CN1CCN(c2ccc(-c3ccc4ccccc4n3)cc2)CC1	nt	nt	111.6	88.4	nt	nt
CC(NNC(=S)N1CCN(c2ccccn2)CC1)c1nccc2ccccc12 (stereo not drawn)	nt	nt	nt	93.0	nt	nt
COc1cc(/C=N/n2cnc3c(sc4nc(C)cc(C)c43)c2=O)ccc1O	i	i	i	i	i	i
Cc1ccc(-c2csc(-c3c[nH]c4ccccc34)n2)c(C)c1	i	i	i	i	99.3	i
S=c1[nH]nc(COc2ccccc2)n1/N=C/C(Cl)=C/c1ccccc1	i	i	i	i	142	i
CCOc1ccc(C(=O)CCC(=O)N2CCN(c3ccc(O)cc3)CC2)cc1	i	i	nt	i	80.6	i
Cc1csc(NC(=O)c2ccc(OCC3CCCO3)cc2)n1 (stereo not drawn)	i	i	i	i	i	i
O=C(N/N=C/c1cc(Br)c(O)c(Br)c1O)c1ccc2c(c1)OCCO2	i	i	i	i	i	i
O=C(C=P(c1ccccc1)(c1ccccc1)c1ccccc1)c1ccccc1-c1ccccc1C(=O)C=P(c1ccccc1)(c1ccccc1)c1ccccc1	nt	nt	nt	85.8	nt	nt
O=C(Nc1cc(C(F)(F)F)ccc1N1CCCCC1)c1ccc(Br)o1	i	i	i	i	82	i
CC(=O)N=c1sc(C(C)(C)C)c(C)n1C	i	i	i	i	nt	i
O=C(NCc1ccco1)c1ccc(Cn2c(=O)c3ccccc3n(Cc3cccc(Cl)c3)c2=O)cc1	i	i	64.3	i	i	i
O=C(c1ccccc1F)N1CCN(c2ccc([N+](=O)[O-])c3ncccc23)CC1	i	i	i	i	i	i
O=C1N[C@@H](Cc2cn(S(=O)(=O)c3ccc(F)cc3)c3ccccc23)C(=O)N[C@H]1Cc1ccccc1	i	i	i	nt	i	i
Cc1ccc(S(=O)(=O)N2CCN(C(=O)N3CCOCC3)C2C)cc1 (stereo not drawn)	i	i	i	i	i	i
O=C(Nc1ccc(C(=O)N2CCN(c3ccccc3)CC2)cc1)C1=CSCCO1	i	i	i	i	i	i
O=C1C=CC(=O)N1CCCCCCN1C(=O)C=CC1=O	nt	nt	nt	i	102	nt
Cc1ccc(C)c(Cn2c3ccccc3c3cnn(CC(=O)NCc4ccccn4)c(=O)c32)c1	i	i	i	i	i	i
S=C1NC[C@H](Cc2ccccc2)N1CCCCC1CCCCC1	i	i	i	i	136.0	i
CC(C)c1nc2sc3ccccc3c(=O)c2c(=O)n1Cc1ccccc1	i	i	?	i	77.4	i
SMILES	697 NFkB inh	Jurkat NFkB inh	aSyn 5UTR inh	Gli-Sufu antag	CSC inhib	Mdm2-MdmX inh
CCOC(=O)C1=C(CSc2nc(C)ccc2C#N)OC(N)=C(C#N)C1c1cccc(OC)c1OC (stereo not drawn)	i	i	i	i	i	i
CC1CCCC(C)N1/N=C/c1ccc(N(C)C)cc1 (stereo not drawn)	i	i	i	i	i	i
CC1CCCN(C(=O)c2ccc(Br)c(S(=O)(=O)N3CCOCC3)c2)C1 (stereo not drawn)	i	i	nt	i	nt	i
O=C(O)c1ccc2cc(-c3ccccc3)[nH]c2c1	i	i	65.7	i	i	i
Cc1cc(C)c(OCCCCN2CCC(C)CC2)c(Br)c1	i	i	i	i	82.2	i
COC1CC(C)C(OC)c2cc(O)cc(c2O)NC(=O)C(C)=CC=CC(C)C(OC(N)=O)C(C)=CC(C)C1OC (stereo not drawn)	nt	nt	nt	i	nt	nt
COc1cc2nc(N(CCN(C)C)C(=O)c3ccc4ccccc4c3)sc2cc1OC	i	i	i	i	i	i
CCCc1nc(SCc2ccccn2)c2c(=O)n(C)c(=O)n(C)c2n1	i	i	i	i	106.7	i
Cc1cccc2cc3c(N)c(C#N)sc3nc12	i	i	84	i	i	i
COc1ccc2nc(-c3ccc(Cl)cc3)cc(C(=O)O)c2c1	i	i	i	i	i	i
CCCC(=O)Nc1ccc(C(=O)N/N=C/c2ccc([N+](=O)[O-])o2)cc1	i	i	111.1	i	i	i
CN(/N=C/c1cc(Cl)cc(Cl)c1O)C(=S)NC(C)(C)C	i	i	i	i	99.6	i
Brc1cccc(OCCN2CCc3ccccc3C2)c1	i	i	i	i	83.5	i
COc1ccc(C(=O)Nc2sc3c(c2C(=O)O)CC(C)(C)OC3)cc1	i	i	62.9	i	i	i
CCC(=O)Nc1nc(-c2ccc3c(c2)OCCO3)cs1	i	i	i	i	i	i
CC(=O)OCCCNc1cc(Sc2ccc(Cl)cc2)c2nonc2c1[N+](=O)[O-]	nt	nt	i	i	81.0	nt
Cc1ccc(SCC(=O)Nc2ccc(F)cc2[N+](=O)[O-])cc1C	i	i	i	i	i	i
COc1ccc(CCNC(=O)CN(c2cc(C)cc(C)c2)S(=O)(=O)c2c(C)noc2C)cc1OC	i	i	i	i	i	i
CC(=O)Nc1ccc(N/C=C/C(=O)c2ccc(Cl)cc2)cc1	i	i	i	i	i	i
COc1cccc(N2CCN(C(=O)c3cc(-c4ccccc4)nc4c3cnn4C(C)C)CC2)c1	i	i	nt	i	i	i
COc1ccc(C(C)=O)cc1COC(=O)CCNS(=O)(=O)c1ccc(C(C)=O)cc1	i	i	i	i	i	i
CC(CCC(C)C(C)(C)C)[C@@H]1CC[C@H]2C3C[C@H](OS(O)(=S)=S)[C@H]4C[C@H](OS(O)(=S)=S)[C@@H](OS(O)(=S)=S)C[C@]4(C)[C@H]3CC[C@]12C (stereo partly drawn) (tested in a mixture with another compound)	i	i	nt	i	98.4	i
COc1ccc2sc(-c3ccc(SC)cc3)c(C#CCO)c2c1	i	i	nt	i	83.0	i
O=C(O)c1ccccc1C(=O)Nc1ccc(Oc2cccc3ccccc23)cc1	nt	nt	94	i	nt	nt
O=C(Nc1cc(S(=O)(=O)N2CCCCC2)ccc1Cl)c1ccccc1NS(=O)(=O)c1ccc(F)cc1	nt	nt	62.7	i	82.6	nt
CCOc1ccc(Nc2nc3cc(S(=O)(=O)N(CC)CC)ccc3o2)cc1	i	i	78	i	i	i
CC(C)CCNc1nc(-c2ccco2)c2c(c1C#N)CCCC2	i	i	i	i	79.8	i
COc1ccc(S(=O)(=O)N2CCN(S(=O)(=O)c3ccc4c(c3)OCCO4)CC2)cc1C	i	i	i	i	nt	i
COc1ccccc1Cn1c(=S)[nH]c2cc(C(=O)NCC3CCCO3)ccc2c1=O (stereo not drawn)	i	i	i	i	i	i
